About 14,000 (4.5%) of roughly 310,000 compounds showed an effect of 50% or more. Effects have a minus sign here. The sample as a whole holds a higher share of strong results than the screen did.
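Note: peak tail current of the secondary pulse compared with the same well before compound.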

Sequence of human ether-à-go-go-related gene (hERG) potassium channel (Q12809 whole entry, looked up): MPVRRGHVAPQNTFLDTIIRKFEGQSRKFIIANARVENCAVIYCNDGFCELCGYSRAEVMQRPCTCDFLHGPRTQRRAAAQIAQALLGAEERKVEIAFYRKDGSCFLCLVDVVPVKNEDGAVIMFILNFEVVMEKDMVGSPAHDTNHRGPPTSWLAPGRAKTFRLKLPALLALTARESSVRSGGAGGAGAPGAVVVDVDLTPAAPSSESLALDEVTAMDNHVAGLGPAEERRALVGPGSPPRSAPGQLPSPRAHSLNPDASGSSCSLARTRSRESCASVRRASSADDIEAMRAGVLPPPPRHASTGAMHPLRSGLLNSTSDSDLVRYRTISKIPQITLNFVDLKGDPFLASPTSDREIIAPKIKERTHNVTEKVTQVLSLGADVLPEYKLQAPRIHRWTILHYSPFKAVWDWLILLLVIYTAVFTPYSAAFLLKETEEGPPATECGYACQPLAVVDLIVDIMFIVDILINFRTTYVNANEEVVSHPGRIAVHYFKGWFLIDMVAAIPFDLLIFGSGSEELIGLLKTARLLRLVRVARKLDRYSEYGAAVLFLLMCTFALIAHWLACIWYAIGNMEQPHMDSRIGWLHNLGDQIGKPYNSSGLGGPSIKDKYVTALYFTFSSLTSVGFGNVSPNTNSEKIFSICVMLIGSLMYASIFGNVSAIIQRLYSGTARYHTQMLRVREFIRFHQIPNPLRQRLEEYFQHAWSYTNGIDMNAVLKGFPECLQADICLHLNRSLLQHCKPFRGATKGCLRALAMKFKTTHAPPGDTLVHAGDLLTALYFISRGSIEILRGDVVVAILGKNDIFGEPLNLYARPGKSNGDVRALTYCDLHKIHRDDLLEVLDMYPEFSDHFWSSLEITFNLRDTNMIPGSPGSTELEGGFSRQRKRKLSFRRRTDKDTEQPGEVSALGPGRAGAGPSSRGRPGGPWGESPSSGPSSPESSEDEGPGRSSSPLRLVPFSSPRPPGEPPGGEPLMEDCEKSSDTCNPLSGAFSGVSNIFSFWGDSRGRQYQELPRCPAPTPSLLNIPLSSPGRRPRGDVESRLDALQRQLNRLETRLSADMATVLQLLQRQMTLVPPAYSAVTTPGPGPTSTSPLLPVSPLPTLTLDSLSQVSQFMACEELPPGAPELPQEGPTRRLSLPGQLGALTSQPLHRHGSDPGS

This experiment concerns the target human ether-à-go-go-related gene (hERG) potassium channel (human, UniProt Q12809). Put plainly: primary screen, population patch clamp on CHO cells stably expressing hERG; higher = less effect of the substance.
For `C=CCn1c(SCc2ccccc2)nc2c1c(=O)[nH]c(=O)n2C`, the “hERG current change (%, negative = inhibition) at 10uM” value is on record as -21.6%.
With `COc1cccc(C2=CC(c3ccc(C)cc3)n3ncnc3N2)c1` (centres unmarked) the figure was -52.4%.
Turning to `COc1ccc(C(=O)N2CCCC2(C#N)c2ccccc2)cc1[N+](=O)[O-]` (centres unmarked), the “hERG current change (%, negative = inhibition) at 10uM” value was -41%.
On to `N#Cc1ccccc1OCCCN1CCC(Cc2ccccc2)CC1.O=C(O)C(=O)O`, for which the “hERG current change (%, negative = inhibition) at 10uM” value is reported as -80%.
For `CCCCc1ncc(CN2CCC(n3nccc3NC(=O)c3ccccc3Cl)CC2)[nH]1` the value was -40.3%; for `COc1ccc(CCNC(=O)CSc2ccc3nnc(CCNC(=O)c4ccccc4)n3n2)cc1OC`, 6.1%; for `CCN(c1ccccc1C)S(=O)(=O)c1cc2c3c(c1)CCC(=O)N3CCC2`, -11.2%.
Turning to `COc1ccc(-c2nc(CN3CCCC(C(=O)NC4CCCC4)C3)c(C)o2)cc1` (centres unmarked), the “hERG current change (%, negative = inhibition) at 10uM” value was -64.4%.
With `O=C(NCc1ccccc1)C1Cc2ccccc2CN1C(=O)c1ccco1` (centres unmarked) the figure was -12.2%.
For `CCNC(=S)N1CCCC(c2nc3ccc(C)cc3[nH]2)C1` (centres unmarked) the value was -2.45%.
As to `Cn1nnc2c[n+](CC(=O)c3ccc(Cl)cc3)cc(Br)c21.[Br-]`, the “hERG current change (%, negative = inhibition) at 10uM” value is -24.7%.
With `O=C(CCn1c(=O)oc2ccccc21)N1CCN(c2ccccc2F)CC1` the figure was -23.8%; with `O=[N+]([O-])c1ccc2sc(SCc3nc4ccccn4c3Br)nc2c1`, 20.2%; with `Cc1ccc(NC(=O)N2CCCCC2)cc1NC(=O)N1CCCCC1`, 16.5%.
As for `Cc1ccccc1-c1nn(-c2ccccc2)cc1C(=O)NCC(c1ccco1)N1CCCC1` (centres unmarked), the “hERG current change (%, negative = inhibition) at 10uM” value is -14.3%.
With `Cc1c(NC(=O)OCCNC(=O)COc2ccc(Cl)cc2Cl)sc(=S)n1C` the figure was -5.51%; with `O=C(c1ccco1)N1CCN(C(=O)c2cc(-c3ccccn3)nc3ccccc23)CC1`, -34.8%; with `COC(=O)Cn1c(=NC(=O)c2nc3ccccc3s2)sc2cc(S(C)(=O)=O)ccc21`, -65.2%.
In the case of `O=C(NC(=S)Nc1ccccc1Br)c1ccc2c(c1)OCO2`, the “hERG current change (%, negative = inhibition) at 10uM” value was -56.4%.
For `COc1cc(OC)c(NC(=O)CCc2nc(-c3ccc(C)cc3)no2)cc1Cl`, the “hERG current change (%, negative = inhibition) at 10uM” value is 6.21%.
On to `CC(Oc1ccc(Cl)cc1Cl)C(=O)NCCCn1ccnc1` (centres unmarked), for which the “hERG current change (%, negative = inhibition) at 10uM” value is -28%.
With `CCOC(=O)C1CCCN(CCC(=O)Nc2ccc(Br)c(C)c2)C1.Cl` (centres unmarked) the figure was -36.1%.
On to `CC(=O)Nc1cccc(NC(=O)CSc2nc(=O)n(CCN3CCOCC3)c3c2CCC3)c1`, for which the “hERG current change (%, negative = inhibition) at 10uM” value was -2.96%.
For `COc1cccc(-c2cccc(NC(=O)C3CCN(CC4CCOC4)CC3)c2)c1` (centres unmarked) the value was -53.2%.
Consider `CCc1ccc(NC(=O)Nc2ccncc2)cc1`, for which the “hERG current change (%, negative = inhibition) at 10uM” value is -20.9%.
For `O=C(O)c1ccc(NS(=O)(=O)c2ccc3c(c2)C(=O)c2ccccc2C3=O)cc1` the value was 18.5%; for `CC(C)[C@H](NC(=O)C1CC(=O)N(c2ccc(F)cc2)C1)C(=O)N1CCCCC1` (some centres unmarked), 7.29%.
With `Cn1c(=O)[nH]c(=O)c2c1nc(Br)n2CCSc1nc2ccccc2o1`, the “hERG current change (%, negative = inhibition) at 10uM” value is listed as -1.02%.
For `Cc1ccccc1NC(=O)Cc1nc(-c2c[nH]c(C(=O)N3CCCC3)c2)cs1` the value was 4.63%; for `COc1ccccc1C1OC(c2cccc([N+](=O)[O-])c2)=NN1C(C)=O` (centres unmarked), -62%; for `O=C(Nc1c(C(=O)N2CCOCC2)oc2ccccc12)c1cccc([N+](=O)[O-])c1`, -20.2%.
With `O=C(N/N=C/c1coc2ccccc2c1=O)c1ccccc1` the figure was 10.6%; with `CCOc1ccccc1NC(=O)CSc1nc2ccccc2c(=O)n1CC1CCCO1` (centres unmarked), -68%.
For `N#CCSc1nnc(C2CCCCC2)n1Cc1ccccc1` the value was -11.6%; for `C=CCNC(=S)N1CCN(CCN=Cc2c(C)[nH]n(-c3ccc([N+](=O)[O-])cc3)c2=O)CC1`, -72.1%.
Consider `C/C(=N\N1C(C)CCCC1C)c1ccccc1O` (centres unmarked), for which the “hERG current change (%, negative = inhibition) at 10uM” value is listed as 14.1%.
For the compound `C=CCN1C[C@@H](C)N(C(c2ccc(C(=O)N(CC)CC)cc2)c2cccc(OC)c2)C[C@@H]1C` (some centres unmarked), the “hERG current change (%, negative = inhibition) at 10uM” value was -65.3%.
With `O=C(CN1CCNC(=O)C1)NCCc1ccc(Cl)cc1Cl` the figure was 1.45%; with `O=C(Cc1cccs1)N/N=C/C=C\c1ccccc1[N+](=O)[O-]`, 13.3%.
On to `Cc1cccc(C)c1NC(=O)CN(C)CC(=O)N(C)CC(=O)Nc1ccccc1Br`, for which the “hERG current change (%, negative = inhibition) at 10uM” value is recorded as 14%.
For `CCOC(=O)c1cc2c(ccn2C)n1Cc1ccccc1C` the value was 11.8%; for `COC(=O)c1sc(N)c(C(=O)OC)c1COC(=O)c1c(C)noc1C`, -3.57%.
Take `CCCc1cc(NCCCN(C)C)n2c(nc3ccccc32)c1C#N`: the “hERG current change (%, negative = inhibition) at 10uM” value was 0.382%.
With `COc1ccc(-n2nc3c(c2NC(=O)c2cc(Br)ccc2Cl)CS(=O)C3)cc1` (centres unmarked), the “hERG current change (%, negative = inhibition) at 10uM” value is -43.4%.
For `CCOC(CNC(=O)c1ccc2nc(N3CCC(C)CC3)sc2c1)OCC` the value was 10.6%; for `Cc1cc(S(=O)(=O)N2CCOCC2)ccc1OCC(=O)NCC1CCCO1` (centres unmarked), -0.633%; for `CCc1cccc(NC(=O)COC(=O)c2cc([N+](=O)[O-])ccc2N2CCOCC2)c1`, -7.99%.
Take `COc1ccc(C(CNC(=O)c2cccc(NS(=O)(=O)c3ccccc3)c2)N(C)C)cc1` (centres unmarked): the “hERG current change (%, negative = inhibition) at 10uM” value is -46.4%.
For `CC(=O)N/C(=C/c1ccc2c(c1)OCO2)C(=O)O` the value was -2.32%.
Turning to `CCOc1ccccc1NC(=O)COC(=O)c1ccccc1SCC(=O)N1CCCC1`, the “hERG current change (%, negative = inhibition) at 10uM” value is reported as 1.65%.
`CCOc1ccc(N(CC(=O)NCCSCc2ccc(C)cc2)S(C)(=O)=O)cc1`: the “hERG current change (%, negative = inhibition) at 10uM” value turned out to be 10.1%.
As to `O=C(NCc1ccc(Cl)cc1)N1CCN(Cc2ccccc2)CC1`, the “hERG current change (%, negative = inhibition) at 10uM” value is listed as -29.9%.
For `Cc1ccc(/C=N/NC(=O)CSc2nc3ccccc3n2Cc2ccc(Cl)cc2)o1` the value was -16.2%; for `CC(C)(C)c1cc(CCC(=O)NCc2ccccn2)cc(C(C)(C)C)c1O`, -10.1%; for `COCCn1c(SCC(=O)Nc2ccccc2OC)nc2ccccc21`, -25.4%.
With `CCNC(=O)N1CCCC(C(=O)c2ccc(OC)c(OC)c2)C1` (centres unmarked) the figure was 20.8%; with `COC(=O)c1ccc(CN2CCC(Oc3cccc(C(=O)N4CCCC4)c3)CC2)cc1`, -50.8%; with `O=C(NCCc1ccccc1)c1ccc(S(=O)(=O)N2CCCC2)cc1`, -5.37%.
For `COc1cccc(NC(=O)CN(C)CC(=O)Nc2ccc(C)c([N+](=O)[O-])c2)c1` the value was -15.8%.

Source of the values: paper PMC4336329 (PLoS ONE, 2015).
